Laboratory results published in PubChem BioAssay (NCI).
Compounds without any hit were thinned out: in the full panel of roughly 83,000, 20% have a hit.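 In brief: 96-well plates, 48 h treatment, single concentration, percent growth endpoint.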 The source made the active and inactive calls. The calls were made as follows: active = growth percent below 10; inactive = the rest.

What was measured:
Test in all cases: NCI-60 one-dose screen, 48 h (100 = growth as untreated, 0 = no growth, -100 = all killed)
Details in all cases: 10 µM unless noted
NCI-H23 lung = tested on: NCI-H23 lung
NCI-H226 lung = tested on: NCI-H226 lung
NCI-H322M lung = tested on: NCI-H322M lung
HOP-62 NSCLC = tested on: HOP-62 NSCLC
NCI-H460 lung = tested on: NCI-H460 lung
NCI-H522 lung = tested on: NCI-H522 lung
A549/ATCC NSCLC = tested on: A549/ATCC NSCLC
786-0 renal = tested on: 786-0 renal
COLO 205 colon = tested on: COLO 205 colon
DU-145 prostate = tested on: DU-145 prostate

Measured: growth

O=C(/C=C/c1ccccc1Cl)c1ccc(O)cc1
active: DU-145 prostate -7.3%
inactive: NCI-H23 lung 93.7% | NCI-H226 lung 95.2% | NCI-H322M lung 89.5% | HOP-62 NSCLC 117% | NCI-H460 lung 93.8% | NCI-H522 lung 58.2% | A549/ATCC NSCLC 41.8% | 786-0 renal 85% | COLO 205 colon 90%

Clc1ccc(-c2nc(-c3cccs3)no2)c(Cl)c1
inactive: NCI-H23 lung 92.6% | NCI-H226 lung 88.7% | NCI-H322M lung 120% | HOP-62 NSCLC 84.9% | NCI-H460 lung 92.1% | NCI-H522 lung 91.4% | A549/ATCC NSCLC 91.4% | 786-0 renal 97.4% | COLO 205 colon 106% | DU-145 prostate 99.3%

C[n+]1ccc(C#N)c2ccccc21
inactive: NCI-H23 lung 94.7% | NCI-H226 lung 93.3% | NCI-H322M lung 98% | HOP-62 NSCLC 94.4% | NCI-H460 lung 109% | NCI-H522 lung 68.2% | A549/ATCC NSCLC 106% | 786-0 renal 90.2% | COLO 205 colon 48.8% | DU-145 prostate 91.8%

C[C@]12CC[C@@H]3c4ccc(O)cc4CC[C@H]3[C@@H]1CC[C@@H]2NS(=O)(=O)c1cccc(Br)c1
active: HOP-62 NSCLC -16.6%
inactive: NCI-H23 lung 68.1% | NCI-H226 lung 60.5% | NCI-H322M lung 70.6% | NCI-H460 lung 61.7% | NCI-H522 lung 40.4% | A549/ATCC NSCLC 43.2% | 786-0 renal 70.3% | COLO 205 colon 64.7% | DU-145 prostate 75%

O=C(Nc1cccc(C(F)(F)F)c1)Nc1ccc(OCc2nnc(-c3ccc(Cl)cc3)o2)c(F)c1
inactive: NCI-H23 lung 68% | NCI-H226 lung 94.9% | NCI-H322M lung 86.5% | HOP-62 NSCLC 50.8% | NCI-H460 lung 63.9% | NCI-H522 lung 64% | A549/ATCC NSCLC 50% | 786-0 renal 84.2% | COLO 205 colon 66.5% | DU-145 prostate 88.1%

C=C(C)[C@@H]1C[C@H](O)Cc2cc(Cl)cc(Cl)c2N1
inactive: NCI-H23 lung 103% | NCI-H226 lung 100% | NCI-H322M lung 100% | HOP-62 NSCLC 96.6% | NCI-H460 lung 110% | NCI-H522 lung 92.8% | A549/ATCC NSCLC 94.2% | 786-0 renal 100% | COLO 205 colon 107% | DU-145 prostate 108%

COc1c(C)c2c(c(O)c1C/C=C(\C)CCC(=O)OCCN1CCOCC1)C(=O)OC2
active: NCI-H460 lung 2.48% | NCI-H522 lung -3.49% | A549/ATCC NSCLC 5.79%
inactive: NCI-H23 lung 19.4% | NCI-H226 lung 50.2% | NCI-H322M lung 33.2% | HOP-62 NSCLC 34.9% | 786-0 renal 24.7% | COLO 205 colon 38.1% | DU-145 prostate 36.4%

N#Cc1c2ccccc2c2n1-c1ccccc1OC(c1ccccc1)C2=O (stereo not given)
inactive: NCI-H23 lung 22.6% | NCI-H226 lung 21.2% | NCI-H322M lung 81.5% | HOP-62 NSCLC 32.6% | NCI-H460 lung 31.8% | A549/ATCC NSCLC 10.4% | 786-0 renal 31.7% | COLO 205 colon 63.9% | DU-145 prostate 56.7%
active: NCI-H522 lung -43.7%

CCC1=C(c2ccc(OC)cc2)C(C)(C)Oc2cc(O)c(CN3CCCC3)cc21
inactive: NCI-H23 lung 68.1% | NCI-H226 lung 97.6% | NCI-H322M lung 92% | HOP-62 NSCLC 71.4% | NCI-H460 lung 86.6% | NCI-H522 lung 41.5% | A549/ATCC NSCLC 85.1% | 786-0 renal 59% | COLO 205 colon 65.9% | DU-145 prostate 93.8%

COC1=CC(c2ccc[nH]2)=N/C1=C\c1[nH]c(C)c(C(=O)CCC(=O)Oc2ccc3c(c2)CCC2C3CC[C@]3(C)C(=O)CC[C@@H]23)c1C (stereo not given in full)
inactive: NCI-H23 lung 73.5% | NCI-H226 lung 87.6% | NCI-H322M lung 81.4% | HOP-62 NSCLC 80.2% | NCI-H460 lung 48.3% | NCI-H522 lung 57.3% | A549/ATCC NSCLC 49.9% | 786-0 renal 75.8% | COLO 205 colon 87.9% | DU-145 prostate 28.5%

CCCCCCCCCCCCCCCCCc1nccn1CCO
inactive: NCI-H23 lung 70.7% | NCI-H226 lung 97.3% | NCI-H322M lung 78.1% | HOP-62 NSCLC 68% | NCI-H460 lung 24.6% | NCI-H522 lung 52.6% | A549/ATCC NSCLC 64.7% | 786-0 renal 62.3% | COLO 205 colon 19% | DU-145 prostate 90%

COC1CC2CCC(C)C(O)(O2)C(=O)C(=O)N2CCCCC2C(=O)OC(C(C)CC2CCC(O)C(OC)C2)CC(=O)C(C)C=C(C)C(O)C(OC)C(=O)C(C)CC(C)/C=C/C=C/C=C1C (stereo not given)
inactive: NCI-H23 lung 49.2% | NCI-H226 lung 48.6% | NCI-H322M lung 39.4% | HOP-62 NSCLC 51.3% | NCI-H460 lung 43.1% | NCI-H522 lung 42.7% | A549/ATCC NSCLC 36.8% | 786-0 renal 43% | COLO 205 colon 64.7% | DU-145 prostate 42%

COc1ccc2nc(NC(=O)c3cc(-c4ccc(F)cc4)n4nc(-c5ccccc5)cc4n3)sc2c1
inactive: NCI-H23 lung 53.6% | NCI-H226 lung 84% | NCI-H322M lung 82.8% | HOP-62 NSCLC 61.4% | NCI-H460 lung 79.2% | NCI-H522 lung 95.8% | A549/ATCC NSCLC 77.1% | 786-0 renal 90.8% | COLO 205 colon 76.3% | DU-145 prostate 78.1%

CSc1ncc2ncn(C3OC(CO)C(O)C3O)c2n1 (stereo not given)
inactive: NCI-H23 lung 137% | NCI-H226 lung 102% | NCI-H322M lung 124% | HOP-62 NSCLC 119% | NCI-H460 lung 120% | NCI-H522 lung 119% | A549/ATCC NSCLC 108% | 786-0 renal 110% | COLO 205 colon 142% | DU-145 prostate 115%

COc1ccc(-c2cnnn2-c2cc(OC)c3c(c2)OCO3)cc1
inactive: NCI-H23 lung 26.6% | NCI-H226 lung 88.4% | NCI-H322M lung 42.8% | HOP-62 NSCLC 30.2% | NCI-H460 lung 11.2% | A549/ATCC NSCLC 18.3% | 786-0 renal 42.3% | DU-145 prostate 12.8%
active: NCI-H522 lung -45.2% | COLO 205 colon -80.4%

O=C(Nc1cccc2ccccc12)c1cc2c(cc1Br)OCO2
inactive: NCI-H23 lung 88.6% | NCI-H226 lung 81% | NCI-H322M lung 97.8% | HOP-62 NSCLC 125% | NCI-H460 lung 92.9% | NCI-H522 lung 103% | A549/ATCC NSCLC 113% | 786-0 renal 158% | COLO 205 colon 76.2% | DU-145 prostate 103%

Oc1[nH]c2ccccc2c1/C=c1/ccc2c(c1)N=C(c1cc(F)cc(F)c1)N=2
inactive: NCI-H23 lung 64.3% | NCI-H226 lung 85.4% | NCI-H322M lung 83.1% | HOP-62 NSCLC 101% | NCI-H460 lung 56.9% | NCI-H522 lung 59.7% | A549/ATCC NSCLC 66.5% | 786-0 renal 64.2% | COLO 205 colon 96% | DU-145 prostate 72.1%

CC1=C(C(=O)Nc2ccccc2)C(c2ccc3c(c2)OCCO3)NC(=O)N1 (stereo not given)
inactive: NCI-H23 lung 101% | NCI-H226 lung 102% | NCI-H322M lung 107% | HOP-62 NSCLC 104% | NCI-H460 lung 107% | NCI-H522 lung 104% | A549/ATCC NSCLC 98.8% | 786-0 renal 100% | COLO 205 colon 105% | DU-145 prostate 114%

O=C1c2ccccc2C(=O)c2c1cccc2-n1nnc2ccccc21
inactive: NCI-H23 lung 106% | NCI-H226 lung 103% | NCI-H322M lung 118% | HOP-62 NSCLC 101% | NCI-H460 lung 111% | NCI-H522 lung 86% | A549/ATCC NSCLC 116% | 786-0 renal 106% | COLO 205 colon 116% | DU-145 prostate 108%

Cc1cc(NC(=O)c2ccc(N)cc2)ccc1N=Nc1ccc2c(O)c(N=Nc3ccc(Cl)c(S(=O)(=O)O)c3)c(S(=O)(=O)O)cc2c1
inactive: NCI-H23 lung 69.9% | NCI-H226 lung 81.9% | NCI-H322M lung 62.5% | HOP-62 NSCLC 64.2% | NCI-H460 lung 49.7% | NCI-H522 lung 78.6% | A549/ATCC NSCLC 60.5% | 786-0 renal 110% | COLO 205 colon 117% | DU-145 prostate 111%

O=C1NCC(Nc2ccc(Br)cc2Cl)C(=O)N1 (stereo not given)
inactive: NCI-H23 lung 100% | NCI-H226 lung 109% | NCI-H322M lung 126% | HOP-62 NSCLC 113% | NCI-H460 lung 112% | NCI-H522 lung 93% | A549/ATCC NSCLC 122% | 786-0 renal 103% | COLO 205 colon 98% | DU-145 prostate 119%

COc1cc(/C=C2\COc3ccc(O)cc3C2=O)cc(OC)c1
inactive: NCI-H23 lung 93.8% | NCI-H226 lung 94.9% | NCI-H322M lung 90.8% | HOP-62 NSCLC 86% | NCI-H460 lung 82.4% | NCI-H522 lung 32.3% | A549/ATCC NSCLC 92.3% | 786-0 renal 87.6% | COLO 205 colon 81.6% | DU-145 prostate 72%

Cc1cc(C(C)(C)C)cc(C)c1CC1=NCCN1
inactive: NCI-H23 lung 99% | NCI-H226 lung 89.2% | NCI-H322M lung 102% | HOP-62 NSCLC 109% | NCI-H460 lung 118% | NCI-H522 lung 106% | A549/ATCC NSCLC 104% | 786-0 renal 96.9% | COLO 205 colon 92.6% | DU-145 prostate 107%

COc1cc([C@@H]2c3cc4c(cc3C(O[C@@H]3O[C@@H]5CO[C@@H](c6cccs6)OC5[C@H](O)[C@H]3O)C3COC(=O)[C@@H]32)OCO4)cc(OC)c1O (stereo not given in full)
active: NCI-H23 lung -32.5% | NCI-H226 lung -53.9% | NCI-H322M lung 7.81% | HOP-62 NSCLC -39.8% | NCI-H460 lung -36.7% | NCI-H522 lung -53.7% | A549/ATCC NSCLC -48.3% | 786-0 renal -40.6% | COLO 205 colon -23.8% | DU-145 prostate -33.4%

O=C(OC[C@H]1O[C@H](OC(=O)c2cc(O)c(O)c(OC(=O)c3cc(O)c(O)c(O)c3)c2)[C@H](OC(=O)c2cc(O)c(O)c(OC(=O)c3cc(O)c(O)c(O)c3)c2)[C@@H](OC(=O)c2cc(O)c(O)c(OC(=O)c3cc(O)c(O)c(O)c3)c2)[C@@H]1OC(=O)c1cc(O)c(O)c(OC(=O)c2cc(O)c(O)c(O)c2)c1)c1cc(O)c(O)c(OC(=O)c2cc(O)c(O)c(O)c2)c1
active: NCI-H226 lung 7.2% | NCI-H522 lung -11%
inactive: NCI-H23 lung 19% | NCI-H322M lung 19.3% | HOP-62 NSCLC 46.2% | NCI-H460 lung 11.6% | A549/ATCC NSCLC 34% | 786-0 renal 18.5% | COLO 205 colon 55.1% | DU-145 prostate 30.3%

O=C(OCCBr)c1ccc(Cl)c([N+](=O)[O-])c1
active: NCI-H522 lung 8.61%
inactive: NCI-H23 lung 104% | NCI-H226 lung 126% | NCI-H322M lung 28.6% | HOP-62 NSCLC 131% | NCI-H460 lung 103% | A549/ATCC NSCLC 104% | 786-0 renal 102% | COLO 205 colon 106% | DU-145 prostate 14.6%

COC(=O)c1ccc2c(c1)nc(-c1ccc(O)c(OC)c1)n2-c1cc(C(C)(C)C)[nH]n1
inactive: NCI-H23 lung 93.3% | NCI-H226 lung 106% | NCI-H322M lung 103% | HOP-62 NSCLC 128% | NCI-H460 lung 96.3% | NCI-H522 lung 78.7% | A549/ATCC NSCLC 87.9% | 786-0 renal 97.7% | COLO 205 colon 120% | DU-145 prostate 118%
